Assay results published in the supplement of paper PMC11732987, “Enantioselective OTUD7B fragment discovery through chemoproteomics screening and high-throughput optimisation” (Communications Chemistry, 2025).
Values without a mark were called inactive.

Tests used:
Assay in all cases: log2 ratio of Biotin-Ahx-Ub-VS probe labelling (fragment/DMSO); higher = less target engagement (more negative = stronger competition), active = hit call of the paper (q ≤ 0.05, log2 ratio ≤ -1)
Conditions in all cases: compound concentration: 200 uM; treatment time: 3 h
[1] = target: T1, OTUD6B (UniProt Q8N6M0)
T1 sequence (whole entry): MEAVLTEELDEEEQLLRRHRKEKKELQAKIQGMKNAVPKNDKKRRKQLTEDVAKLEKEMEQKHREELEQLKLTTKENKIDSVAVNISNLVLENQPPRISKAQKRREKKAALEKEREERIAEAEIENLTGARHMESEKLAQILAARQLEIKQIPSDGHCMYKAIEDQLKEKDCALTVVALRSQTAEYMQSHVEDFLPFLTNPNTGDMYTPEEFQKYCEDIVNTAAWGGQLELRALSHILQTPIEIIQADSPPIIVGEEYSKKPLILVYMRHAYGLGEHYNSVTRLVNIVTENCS
How it was run: (§1)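 HEK293T lysate, 495 µg per sample in Tris/CHAPS/IGEPAL buffer with protease inhibitors, was treated in triplicate with fragment at 200 µM or vehicle for 3 h and then with Biotin-Ahx-Ub-VS at 0.5 µM final for 1 h. Labelled DUBs were NeutrAvidin-enriched, digested with LysC and trypsin, and run by diaPASEF LC-MS/MS. Spectronaut label-free quantities were global-median-normalised, and values are average log2 fragment/vehicle ratios by unpaired t-test on proteins with ≥2 unique peptides.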

[2] = target: T2, OTUD7B (UniProt Q6GQQ9)
T2 sequence (whole entry): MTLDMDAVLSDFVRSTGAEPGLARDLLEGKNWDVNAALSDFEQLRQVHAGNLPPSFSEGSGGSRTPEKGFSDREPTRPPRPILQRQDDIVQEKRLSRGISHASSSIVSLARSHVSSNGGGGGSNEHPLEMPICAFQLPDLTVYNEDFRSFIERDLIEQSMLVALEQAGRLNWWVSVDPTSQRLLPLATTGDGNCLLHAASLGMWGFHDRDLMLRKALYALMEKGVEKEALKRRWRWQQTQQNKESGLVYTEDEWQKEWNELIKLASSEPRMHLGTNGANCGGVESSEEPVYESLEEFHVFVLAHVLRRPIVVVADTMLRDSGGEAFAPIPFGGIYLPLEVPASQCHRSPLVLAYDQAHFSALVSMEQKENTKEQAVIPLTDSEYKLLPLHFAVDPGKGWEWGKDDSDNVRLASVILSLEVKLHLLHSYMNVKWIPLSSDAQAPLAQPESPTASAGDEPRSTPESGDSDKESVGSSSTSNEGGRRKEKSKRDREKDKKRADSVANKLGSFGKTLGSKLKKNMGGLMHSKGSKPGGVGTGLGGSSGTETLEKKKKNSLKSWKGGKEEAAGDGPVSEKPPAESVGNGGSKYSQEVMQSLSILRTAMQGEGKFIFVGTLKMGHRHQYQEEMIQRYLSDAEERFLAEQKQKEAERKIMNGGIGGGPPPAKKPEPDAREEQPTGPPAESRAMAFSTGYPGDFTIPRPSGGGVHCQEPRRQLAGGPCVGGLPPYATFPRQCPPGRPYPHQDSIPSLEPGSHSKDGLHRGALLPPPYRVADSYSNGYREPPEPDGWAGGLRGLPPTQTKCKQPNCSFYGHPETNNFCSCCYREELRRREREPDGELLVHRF
How it was run: as §1

[3] = target: PRPF8 (UniProt Q6P2Q9)
How it was run: as §1

[4] = target: T3, PSMD7 (UniProt P51665)
T3 sequence (whole entry): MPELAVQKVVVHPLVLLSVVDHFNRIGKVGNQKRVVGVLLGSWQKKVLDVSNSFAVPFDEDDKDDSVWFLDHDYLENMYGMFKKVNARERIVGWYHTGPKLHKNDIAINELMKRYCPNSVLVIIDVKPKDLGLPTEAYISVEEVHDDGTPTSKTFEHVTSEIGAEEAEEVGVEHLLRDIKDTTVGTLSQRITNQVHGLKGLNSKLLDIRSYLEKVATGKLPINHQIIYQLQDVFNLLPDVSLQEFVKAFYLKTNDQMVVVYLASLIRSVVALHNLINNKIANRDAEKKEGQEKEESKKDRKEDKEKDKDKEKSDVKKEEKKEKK
How it was run: as §1

[5] = target: UCHL1 (UniProt P09936)
Sequence of UCHL1 (P09936 whole entry, looked up): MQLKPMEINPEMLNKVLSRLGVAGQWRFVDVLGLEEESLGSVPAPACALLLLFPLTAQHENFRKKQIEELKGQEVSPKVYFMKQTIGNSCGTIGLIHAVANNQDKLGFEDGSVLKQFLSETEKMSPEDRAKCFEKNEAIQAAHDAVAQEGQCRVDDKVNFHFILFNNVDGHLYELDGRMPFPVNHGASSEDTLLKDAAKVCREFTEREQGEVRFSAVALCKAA
How it was run: as §1

[6] = target: T4, UCHL3 (UniProt P15374)
T4 sequence (whole entry): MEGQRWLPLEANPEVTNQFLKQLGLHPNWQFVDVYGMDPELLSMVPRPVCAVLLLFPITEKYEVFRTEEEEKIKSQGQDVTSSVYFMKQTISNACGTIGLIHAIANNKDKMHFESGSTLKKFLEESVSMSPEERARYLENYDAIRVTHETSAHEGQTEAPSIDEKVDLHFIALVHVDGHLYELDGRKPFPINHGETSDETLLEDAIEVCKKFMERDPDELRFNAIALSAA
How it was run: as §1

[7] = target: T5, UCHL5 (UniProt Q9Y5K5)
T5 sequence (whole entry): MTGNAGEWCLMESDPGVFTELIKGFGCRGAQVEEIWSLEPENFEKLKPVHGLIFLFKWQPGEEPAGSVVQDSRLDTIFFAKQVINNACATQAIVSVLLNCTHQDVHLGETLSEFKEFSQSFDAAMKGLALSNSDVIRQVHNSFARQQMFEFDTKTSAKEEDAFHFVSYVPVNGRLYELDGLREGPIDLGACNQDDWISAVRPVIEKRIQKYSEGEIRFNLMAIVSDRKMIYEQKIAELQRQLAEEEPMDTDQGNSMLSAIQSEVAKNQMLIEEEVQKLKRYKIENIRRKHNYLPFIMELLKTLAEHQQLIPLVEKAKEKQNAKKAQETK
How it was run: as §1

[8] = target: USP10 (UniProt Q14694)
Sequence of USP10 (Q14694 whole entry): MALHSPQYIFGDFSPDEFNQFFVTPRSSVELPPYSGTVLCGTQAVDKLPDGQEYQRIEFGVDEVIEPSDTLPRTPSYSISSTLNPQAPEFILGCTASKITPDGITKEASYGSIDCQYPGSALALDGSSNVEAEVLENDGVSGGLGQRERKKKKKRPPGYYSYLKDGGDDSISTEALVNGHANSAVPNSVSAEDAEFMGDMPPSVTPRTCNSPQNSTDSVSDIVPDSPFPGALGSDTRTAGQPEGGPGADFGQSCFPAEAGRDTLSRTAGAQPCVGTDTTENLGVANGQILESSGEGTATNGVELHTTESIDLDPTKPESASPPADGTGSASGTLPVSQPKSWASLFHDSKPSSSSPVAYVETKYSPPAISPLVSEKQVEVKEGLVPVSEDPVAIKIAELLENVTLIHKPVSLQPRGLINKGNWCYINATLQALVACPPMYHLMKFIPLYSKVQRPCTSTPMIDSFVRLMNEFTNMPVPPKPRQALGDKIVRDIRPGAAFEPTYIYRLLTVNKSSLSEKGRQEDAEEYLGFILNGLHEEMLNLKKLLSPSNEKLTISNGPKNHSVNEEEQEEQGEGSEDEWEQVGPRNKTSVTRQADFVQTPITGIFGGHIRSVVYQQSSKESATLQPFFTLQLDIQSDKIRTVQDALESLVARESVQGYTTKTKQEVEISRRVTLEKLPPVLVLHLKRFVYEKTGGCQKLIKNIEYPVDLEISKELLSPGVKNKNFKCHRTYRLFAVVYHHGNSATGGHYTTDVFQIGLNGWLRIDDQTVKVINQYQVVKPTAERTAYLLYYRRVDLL
How it was run: as §1

[9] = target: T6, USP15 (UniProt Q9Y4E8)
T6 sequence (whole entry): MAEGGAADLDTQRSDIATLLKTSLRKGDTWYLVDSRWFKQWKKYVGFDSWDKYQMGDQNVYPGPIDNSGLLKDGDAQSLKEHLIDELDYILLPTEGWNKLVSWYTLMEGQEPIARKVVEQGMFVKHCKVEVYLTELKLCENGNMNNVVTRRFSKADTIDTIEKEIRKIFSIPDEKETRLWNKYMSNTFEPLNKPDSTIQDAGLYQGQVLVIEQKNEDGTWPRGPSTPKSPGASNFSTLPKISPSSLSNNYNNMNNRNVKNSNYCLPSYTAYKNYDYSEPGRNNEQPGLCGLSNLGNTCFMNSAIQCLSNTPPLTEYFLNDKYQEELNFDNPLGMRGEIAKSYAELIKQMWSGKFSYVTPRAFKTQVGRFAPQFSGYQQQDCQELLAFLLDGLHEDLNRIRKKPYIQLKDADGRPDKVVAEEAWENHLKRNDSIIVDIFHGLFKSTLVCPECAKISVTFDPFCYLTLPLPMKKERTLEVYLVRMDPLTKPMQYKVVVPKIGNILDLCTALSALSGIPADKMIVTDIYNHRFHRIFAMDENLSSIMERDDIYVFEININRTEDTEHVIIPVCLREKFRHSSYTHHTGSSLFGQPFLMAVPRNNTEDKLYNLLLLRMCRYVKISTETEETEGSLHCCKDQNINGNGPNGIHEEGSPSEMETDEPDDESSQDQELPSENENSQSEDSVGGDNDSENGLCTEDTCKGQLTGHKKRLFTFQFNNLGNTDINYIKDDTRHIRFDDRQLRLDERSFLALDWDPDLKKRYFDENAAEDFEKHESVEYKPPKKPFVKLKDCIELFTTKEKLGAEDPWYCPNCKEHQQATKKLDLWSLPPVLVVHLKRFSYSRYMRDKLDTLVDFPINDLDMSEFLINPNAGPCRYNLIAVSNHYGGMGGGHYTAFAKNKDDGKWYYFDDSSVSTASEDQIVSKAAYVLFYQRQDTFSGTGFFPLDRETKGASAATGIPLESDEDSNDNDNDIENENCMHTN
How it was run: as §1

[10] = target: USP16 (UniProt Q9Y5T5)
Sequence of USP16 (Q9Y5T5 whole entry, looked up): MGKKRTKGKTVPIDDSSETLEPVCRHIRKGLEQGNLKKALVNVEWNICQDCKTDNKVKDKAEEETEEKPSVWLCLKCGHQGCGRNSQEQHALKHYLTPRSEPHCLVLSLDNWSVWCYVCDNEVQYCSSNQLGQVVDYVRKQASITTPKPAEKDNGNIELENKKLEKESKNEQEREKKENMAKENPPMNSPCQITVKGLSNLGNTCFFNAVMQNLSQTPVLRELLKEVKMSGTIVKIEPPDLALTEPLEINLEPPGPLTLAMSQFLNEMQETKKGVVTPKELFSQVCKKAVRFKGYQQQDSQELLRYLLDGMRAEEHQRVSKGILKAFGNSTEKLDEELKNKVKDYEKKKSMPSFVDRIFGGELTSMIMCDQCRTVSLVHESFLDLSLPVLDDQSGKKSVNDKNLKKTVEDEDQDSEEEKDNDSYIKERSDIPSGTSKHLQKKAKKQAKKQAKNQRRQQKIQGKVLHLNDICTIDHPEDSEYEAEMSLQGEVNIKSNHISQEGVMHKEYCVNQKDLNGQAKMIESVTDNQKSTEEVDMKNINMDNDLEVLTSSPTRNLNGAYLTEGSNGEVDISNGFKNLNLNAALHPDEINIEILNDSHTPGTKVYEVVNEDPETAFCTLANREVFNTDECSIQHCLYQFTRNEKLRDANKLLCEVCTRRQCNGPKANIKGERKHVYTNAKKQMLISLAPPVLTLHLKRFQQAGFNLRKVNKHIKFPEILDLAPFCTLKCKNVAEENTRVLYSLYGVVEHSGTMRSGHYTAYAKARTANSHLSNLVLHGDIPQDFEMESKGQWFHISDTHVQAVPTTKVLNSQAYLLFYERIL
How it was run: as §1

**Q.** How did the “log2 ratio of Biotin-Ahx-Ub-VS probe labelling” value (shortened to “log2 ratio”) [1] turn out when NC(=O)C1CCCN(C(=O)CCl)C1 (stereo not given) was run?
**A.** The value was 0.0096.

**Q.** What about the “log2 ratio” value [2] of the same molecule?
**A.** The value was -0.633.

**Q.** What about the “log2 ratio” value [3] of the same molecule?
**A.** Its value is 0.0408.

**Q.** What about the “log2 ratio” value [4] of the same molecule?
**A.** Its value is -0.26.

**Q.** And the “log2 ratio” value [5]?
**A.** Its value is -1.4 (active).

**Q.** And the “log2 ratio” value [6]?
**A.** Its value is 0.133.

**Q.** And the “log2 ratio” value [7]?
**A.** The value was 0.0623.

**Q.** What about the “log2 ratio” value [8] of the same molecule?
**A.** The value was -0.05.

**Q.** And the “log2 ratio” value [9]?
**A.** The value was -0.0343.

**Q.** And the “log2 ratio” value [10]?
**A.** Its value is -0.387.
